In the supplement of paper PMC9254222:
Over roughly 1,100 compounds, “Wnt reporter firefly/Renilla luciferase ratio relative to plate median” has its median near 1.1; the highest 2% begin near 1.6. For the sample, the highest values were picked, then their nearest neighbours and some compounds at random.

Tested on: HEK293T (UBE3A T485A transfected, BAR Wnt reporter)
Test: Wnt reporter firefly/Renilla luciferase ratio relative to plate median (fold (linear ratio)); higher = more Wnt/beta-catenin reporter activation
Conditions: 24 h
How it was run: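 Each value averages four biological replicates in HEK293T cells grown at 4500 cells/well in DMEM with 10% FBS at 37°C and 5% CO2. The cells were transfected with a BAR firefly luciferase Wnt reporter, TK-Renilla and an expression plasmid, then four hours later robotically treated with the chemicals at 0.01–100 uM for 24 h. Dual-Glo luciferase signals were median-centred per plate, with the firefly/Renilla ratio reported as Wnt activity and raw Renilla as cell health.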

Structure (SMILES) | Wnt reporter firefly/Renilla luciferase ratio (concentration: 0.1 uM) | Wnt reporter firefly/Renilla luciferase ratio (concentration: 1 uM) | Wnt reporter firefly/Renilla luciferase ratio (concentration: 10 uM) | Wnt reporter firefly/Renilla luciferase ratio (concentration: 100 uM) | Wnt reporter firefly/Renilla luciferase ratio (concentration: 0.01 uM)
CC(=O)OC1C(=O)C2(C)C(O)CC3OCC3(OC(C)=O)C2C(OC(=O)c2ccccc2)C2(O)CC(OC(=O)C(O)C(NC(=O)c3ccccc3)c3ccccc3)C(C)=C1C2(C)C (configuration not stated) [Taxol] | 0.822 | 0.575 | 0.409 | 1.98 | 1.29
CCOC(=O)C(C)Oc1ccc(Oc2cnc3cc(Cl)ccc3n2)cc1 (configuration not stated) [Quizalofop-ethyl] | 1.1 | 1.03 | 1.09 | 0.981 | 0.779
CCCCCCCCCCCCCCCCOS(=O)(=O)[O-].[Na+] [Sodium hexyldecyl sulfate] | 0.784 | 1.09 | 0.931 | 1.7 | 
Nc1ccc2c(c1)C(=O)c1ccccc1C2=O [2-Aminoanthraquinone] | 1.06 | 1.2 | 1.28 | 1.58 | 
CC[C@@H]1C[C@H](N(Cc2cc(C(F)(F)F)cc(C(F)(F)F)c2)C(C)=O)c2cc(C(F)(F)F)ccc2N1C(=O)OC(C)C | 0.973 | 1.26 | 1.2 | 1.01 | 
O=C(NO)C1(NS(=O)(=O)c2ccc(Oc3ccc(F)cc3)cc2)CCOCC1 | 1.18 | 0.992 | 0.736 | 0.244 | 
CCOC(=O)COc1ccc2c(c1)CC(NCC(O)c1cccc(Cl)c1)CC2.Cl (configuration not stated) | 1.06 | 1.18 | 1.15 | 1.19 | 
Cc1oc2c(NC(=O)c3c(Cl)cccc3Cl)cccc2c1C(C)(C)O | 1.01 | 1.14 | 0.7 |  | 
O=C(O)c1cccc(C(=O)O)c1 [1,3-Benzenedicarboxylic acid] | 1.21 | 1.28 | 1.24 | 1.02 | 
O=C(OCCOCCOC(=O)c1ccccc1)c1ccccc1 [Diethylene glycol dibenzoate] | 1.08 | 1.16 | 1.34 | 1.44 | 
CCCCCCCCCCCCOS(=O)(=O)[O-].[Na+] [Sodium dodecyl sulfate] | 1.32 | 0.99 | 1.05 | 0.875 | 
O=c1ccn(C2OC(COP(=O)(O)OP(=O)(O)OP(=O)(O)O)C(O)C2O)c(=O)[nH]1 (configuration not stated) | 1.13 | 1.15 | 1.07 | 1.94 | 1.43
CCCCCCCCO [1-Octanol] | 0.948 | 0.949 | 1.11 | 1.09 | 
c1ccc2cc3c(ccc4ccccc43)cc2c1 [Benz(a)anthracene] | 1 | 0.949 | 1.29 | 0.737 | 
Cc1[nH]nc2c1N=C(c1ccccc1Cl)c1cc([N+](=O)[O-])ccc1N2 | 1.21 | 1.72 | 104 | 89.3 | 
CCCCCCCC[Si](OCC)(OCC)OCC [Triethoxyoctylsilane] | 1.15 | 0.902 | 1.05 | 1.38 | 
O=C(OC[C@H]1O[C@@H](OC(=O)c2cc(O)c(O)c(OC(=O)c3cc(O)c(O)c(O)c3)c2)[C@H](OC(=O)c2cc(O)c(O)c(OC(=O)c3cc(O)c(O)c(O)c3)c2)[C@@H](OC(=O)c2cc(O)c(O)c(OC(=O)c3cc(O)c(O)c(O)c3)c2)[C@@H]1OC(=O)c1cc(O)c(O)c(OC(=O)c2cc(O)c(O)c(O)c2)c1)c1cc(O)c(O)c(OC(=O)c2cc(O)c(O)c(O)c2)c1 [Tannic acid] | 0.923 | 1.19 | 1.38 |  | 
CCCc1ccccc1 [Propylbenzene] | 0.987 | 0.856 | 0.88 | 1.43 | 
CN1C(=O)CC[C@H]1c1cccnc1 [Cotinine] | 0.928 | 0.981 | 1.03 | 1.13 | 
COc1c(N2CC3CCCNC3C2)c(F)cc2c(=O)c(C(=O)O)cn(C3CC3)c12 (configuration not stated) [Moxifloxacin] | 1.02 | 1.07 | 0.95 | 0.752 | 0.907
O=[N+]([O-])C(CO)(CO)CO [2-(Hydroxymethyl)-2-nitro-1,3-propanediol] | 0.982 | 1.11 | 1.27 | 1.27 | 

Structure (SMILES) | Wnt reporter firefly/Renilla luciferase ratio (concentration: 0.1 uM) | Wnt reporter firefly/Renilla luciferase ratio (concentration: 1 uM) | Wnt reporter firefly/Renilla luciferase ratio (concentration: 10 uM) | Wnt reporter firefly/Renilla luciferase ratio (concentration: 100 uM) | Wnt reporter firefly/Renilla luciferase ratio (concentration: 0.01 uM)
CCN(Cc1c(F)cccc1Cl)c1c([N+](=O)[O-])cc(C(F)(F)F)cc1[N+](=O)[O-] [Flumetralin] | 1.65 | 1.11 | 0.843 | 0.851 | 1.23
CC(C)=CCC/C(C)=C/CO [Geraniol] | 1.1 | 1.26 | 1.15 | 1.75 | 
CC[C@H](NC(=O)c1cc(F)ccc1[N-]S(=O)(=O)c1cccc2cccnc12)c1ccccc1.[Na+] | 1.22 | 1.08 | 1.18 | 0.234 | 
Cc1cn([C@H]2C=C[C@@H](CO)O2)c(=O)[nH]c1=O [Stavudine] | 1.03 | 1.04 | 0.931 | 1.62 | 
O=C(O)c1ccccc1C(=O)OCc1ccccc1 [Monobenzyl phthalate] | 1.1 | 0.986 | 1.31 | 1.16 | 
Cc1ccccc1Cl [2-Chlorotoluene] | 0.964 | 0.931 | 1.37 | 1.44 | 
CCCN(CCC)C(=O)SCC | 1.22 | 0.859 | 1.3 | 1.09 | 1.35
CCCC(=O)O [Butanoic acid] | 1.31 | 1 | 1.12 | 1.62 | 
CC(C)(c1ccc(O)cc1)c1ccc(O)cc1 [Bisphenol A] | 1.13 | 1.05 | 0.924 | 0.302 | 1.09
O=C(O)C1(C(=O)Nc2ccc(Cl)cc2Cl)CC1 [Cyclanilide] | 1.6 | 1.16 | 1.53 | 0.874 | 1.46
CCCCC(CC)COC(=O)CCCCC(=O)OCc1ccccc1 (stereo not drawn) [Benzyloctyl adipate] | 0.909 | 1.03 | 1.13 | 1.12 | 
Nc1nc(=O)c2nc(CNc3ccc(C(=O)N[C@@H](CCC(=O)O)C(=O)O)cc3)cnc2[nH]1 [Folic acid] | 1.38 | 1.01 | 0.97 | 1.26 | 
OCC1OC(n2cnc3c(NC4CCCC4)ncnc32)C(O)C1O (configuration not stated) [N6-Cyclopentyl adenosine] | 1.15 | 1.06 | 1.05 | 1.18 | 1.31
CC[C@H](C)[C@@H](C(=O)O)n1sc2ccccc2c1=O | 0.996 | 0.949 | 0.684 | 0.568 | 
NC(=O)N/N=C/c1ccc([N+](=O)[O-])o1 [Nitrofurazone] | 1.22 | 1.02 | 0.506 | 0.32 | 
CCCCC(CC)COC(=O)CC(C(=O)OCC(CC)CCCC)S(=O)(=O)[O-].[Na+] (stereo not drawn) [Docusate sodium] | 0.824 | 1.14 | 0.946 | 0.789 | 
CC(C)CCCCCCOC(=O)c1ccc(C(=O)OCCCCCCC(C)C)c(C(=O)OCCCCCCC(C)C)c1 [Triisononyl trimellitate] | 1.08 | 0.919 | 1.18 | 1.34 | 
CCNc1ccccc1 [N-Ethylaniline] | 0.799 | 1.03 | 0.96 | 1.2 | 
CC(C)=CCC/C(C)=C\CO [(2Z)-3,7-Dimethylocta-2,6-dien-1-ol] | 1.17 | 0.941 | 1.5 | 1.03 | 
O=C(CCCCCCC(=O)Nc1ccccc1)NO [Vorinostat (SAHA)] | 1.23 | 1.05 | 3.08 |  | 1.33
CC[C@H](c1ccc(O)cc1)[C@@H](CC)c1ccc(O)cc1 [meso-Hexestrol] | 0.858 | 1.05 | 0.711 | 0.0535 | 

Structure (SMILES) | Wnt reporter firefly/Renilla luciferase ratio (concentration: 0.1 uM) | Wnt reporter firefly/Renilla luciferase ratio (concentration: 1 uM) | Wnt reporter firefly/Renilla luciferase ratio (concentration: 10 uM) | Wnt reporter firefly/Renilla luciferase ratio (concentration: 100 uM) | Wnt reporter firefly/Renilla luciferase ratio (concentration: 0.01 uM)
CCCCCCC(=O)O [Heptanoic acid] | 1.02 | 1.15 | 1.07 | 0.917 | 
CC/C(=C(\c1ccccc1)c1ccc(OCCN(C)C)cc1)c1ccccc1.O=C(O)CC(O)(CC(=O)O)C(=O)O [Tamoxifen citrate] | 0.922 | 0.964 | 0.891 | 1.01 | 
O=C(O)c1cn(C2CC2)c2cc(N3CCNCC3)c(F)cc2c1=O [Ciprofloxacin] | 0.853 | 1.01 | 0.882 | 1.74 | 0.979
CN(C)C(=O)NC1(c2ccccc2)CCN(CCC[C@@]2(c3ccc(Cl)c(Cl)c3)CCCN(C(=O)c3ccccc3)C2)CC1 | 1.08 | 0.903 | 0.985 |  | 
CC#C[C@]1(O)CC[C@H]2[C@@H]3CCC4=CC(=O)CCC4=C3[C@@H](c3ccc(N(C)C)cc3)C[C@@]21C [Mifepristone] | 0.957 | 0.893 | 0.624 | 0.0932 | 
O=c1nc(-c2ccc(C(F)(F)F)cc2)[nH]c2c1CSCC2 | 0.688 | 0.648 | 0.664 | 0.578 | 0.923
CCCCC(CC)COC(=O)CCCCCCCC(=O)OCC(CC)CCCC (configuration not stated) [Bis(2-ethylhexyl) nonanedioate] | 1.04 | 0.979 | 1.33 | 1.24 | 
Nc1ccc(C(=O)O)cc1 [4-Aminobenzoic acid] | 1.22 | 1.07 | 0.948 | 1.2 | 
CC(=O)OCCC(C)C [3-Methylbutyl acetate] | 1.41 | 0.938 | 1.03 | 1.09 | 
OC[C@H]1O[C@@H]2O[C@H]3[C@H](O)[C@@H](O)[C@@H](O[C@H]4[C@H](O)[C@@H](O)[C@@H](O[C@H]5[C@H](O)[C@@H](O)[C@@H](O[C@H]6[C@H](O)[C@@H](O)[C@@H](O[C@H]7[C@H](O)[C@@H](O)[C@@H](O[C@H]1[C@H](O)[C@H]2O)O[C@@H]7CO)O[C@@H]6CO)O[C@@H]5CO)O[C@@H]4CO)O[C@@H]3CO [alpha-Cyclodextrin] | 1.02 | 1.09 | 0.976 | 0.971 | 
CC(C)(C)c1ccccc1 [tert-Butylbenzene] | 1.01 | 0.913 | 0.895 | 1.16 | 
O=C(O)/C=C/C(=O)O.O=C1c2ccccc2C(=O)N1CCc1noc(-c2ccc(CN3CCCCCC3)s2)n1 | 1.17 | 1.07 | 0.907 | 0.252 | 
c1ccc(C(O[C@@H]2CCCN(CCc3ccc4c(c3)OCO4)C2)c2ccccc2)cc1 [Zamifenacin] | 1.15 | 1.05 | 0.996 | 1.13 | 
CCCCOC(=O)C(C)Oc1ccc(Oc2ccc(C(F)(F)F)cn2)cc1 (configuration not stated) [Fluazifop-butyl] | 1.71 | 1.15 | 1.54 | 1.13 | 1.15
C#C[C@]1(O)CC[C@H]2[C@@H]3CCc4cc(O)ccc4[C@H]3CC[C@@]21C [17alpha-Ethinylestradiol] | 1.06 | 0.888 | 1.12 | 0.42 | 
CCOCCO [2-Ethoxyethanol] | 1.04 | 1.01 | 1.18 | 1.25 | 
Cc1cc2c(cc1C(F)(F)F)N(C(=O)Nc1ccc(Oc3cccnc3C)nc1)CC2.Cl | 1.03 | 1.4 | 0.768 | 0.554 | 
O=N[O-].[Na+] [Sodium nitrite] | 1.13 | 0.943 | 1.4 | 1.29 | 
CS(=O)(=O)O.Cc1cc(CCN2CCN(c3nsc4ccccc34)CC2)cc2c1NC(=O)CC2(C)C | 0.776 | 0.735 | 0.407 |  | 
